# In all, about 300,000 compounds went through this assay and about 37,000 (12%) were called active. This excerpt belongs to a sample that is enriched for actives. Values without a mark were called inactive. Rule as the data show it: active = max response mostly above about 13% (no sharp cut-off); inactive = mostly below about 14%.
# Assay: Cycloheximide Counterscreen for Small Molecule Inhibitors of Shiga Toxin; also: read at 38.3 µM for the half of the compounds with a filed dose; 0% is about no effect
# Conditions: cell reporter, cycloheximide protein synthesis inhibition counterscreen; active compounds read high
row,Structure (SMILES),max response
1,COc1ccccc1NC(=S)N1CCN(C(c2ccccc2)c2ccccc2)CC1,-1.77%
2,O=C(CCCOc1ccc(Cl)cc1Cl)NNC(=O)C1CCC1,3.02%
3,CCCc1ccc(-c2csc(NC(=O)Cc3cccs3)n2)cc1,22.9% (active)
4,CC(C)n1c(CN2CCN(Cc3ccccc3)CC2)nc2ccccc21,-2.09%
5,C=CCN1CN(S(=O)(=O)c2ccc(OC)cc2)c2nc3ccccc3nc21,15.9%
6,Cc1noc(C)c1/C=N/Nc1ccc2ccccc2n1,39.1% (active)
7,Nc1nc(NCCCN2CCOCC2)nc(Nc2ccccc2)c1[N+](=O)[O-],-2.59%
8,Cc1ccc(OCC(=O)c2cc(C)n(Cc3ccco3)c2C)c([N+](=O)[O-])n1,43.4% (active)
9,NC(=O)C1CCN(Cc2nc3c(Br)cc(Br)cc3c(=O)[nH]2)CC1,4.18%
10,c1ccc(-n2nc3ccccc3n2)cc1,10.4%
11,N#Cc1ccc(CSc2nnc(-c3ccccn3)n2-c2ccc(Cl)cc2)cc1,-3.26%
12,COc1cccc(NC(=O)C2C(c3ccccc3)C2(Cl)Cl)c1 (stereo not drawn),1.73%
13,CCn1c(/C=N/NC(=O)c2ccc(OC)cc2)nc2ccccc21,-2.39%
14,CCCOC(=O)c1c(NC(=O)c2cnn3c2NC(c2ccccc2)CC3C(F)(F)F)sc2c1CCCC2 (stereo not drawn),-8.8%
15,O=C(O)Cc1ccc(NCc2ccccc2Cl)cc1,23.5%
16,CCOC(=O)C1(Cc2ccc(Cl)cc2)CCN(C(=O)C2=NNC(=O)CC2)CC1,10.1% (active)
17,CCOc1c2ccc(C(=O)NCc3ccc(OC(F)(F)F)cc3)cc2nn1C,-3.46%
18,Cn1cc(C(=O)NCc2ccccc2F)cn1,-3.82%
19,CC1CCN(C(=O)CCNC(=O)c2ccccc2)CC1,31.5% (active)
20,FC(F)(F)c1cccc(-c2cc3ccccc3nc2N2CCCC2)c1,3.78%
21,CCO[C@@H]1OC(C(N)=O)=C[C@H](c2ccc(Br)cc2)[C@H]1CCCO,-0.863%
22,CCSc1ccccc1C(=O)Nc1ccc2c(c1)OCO2,21.7% (active)
23,CCOc1ccc2[nH]c(C(=O)N/N=C/c3cccc(OC)c3OC)cc2c1,9.3%
24,CC(C)Cc1nnc(NC(=O)CN2C(=O)NC3(CCCCC3)C2=O)s1,-1.99%
25,O=C(NNc1ccccn1)c1ccc(Cl)nc1,2.34%

row,Structure (SMILES),max response
1,COc1ccc(C(C)NC(=O)C23CC4CC(CC(C4)C2)C3)cc1 (stereo not drawn),-0.477%
2,O=C(C1CCC1)N1CCN(c2ccccc2)CC1,-0.903%
3,Cc1ccc(-c2c3c(=O)n(C)c(=O)n(C)c3cn2-n2cnnc2)cc1,0.742%
4,C=CCN1C2CCCC1CC(NC(=S)Nc1cccc(OC)c1)C2 (stereo not drawn),-2.67%
5,O=C(CCN1C(=O)c2ccccc2C1=O)Nc1cccc(F)c1,-3.51%
6,CCCNC(=O)NCc1ccc(N2CCCC2=O)cc1,-2.06%
7,O=C(CCN1C(=O)[C@H]2CC=CC[C@H]2C1=O)NCc1nc(-c2ccccc2)no1,6.47%
8,O=C(NCC1CCCO1)C1CCN(C2CCN(C(=O)C3CCCCC3)CC2)CC1 (stereo not drawn),-2.3%
9,OCCN1CCN(c2nnc(-c3ccccc3)c3ccccc23)CC1,-4.91%
10,Cc1ccc(C(C)C)c(OCCSc2nc3ccccc3n2CC(=O)O)c1,-3.05%
11,Clc1ccc(-c2ncc3ccccn23)c(Cl)c1,-0.544%
12,CC(Cc1cccs1)NC(=O)NC1CCCCC1 (stereo not drawn),12%
13,COc1ccc(CCC(C)N2CCc3ccccc3C2)cc1 (stereo not drawn),1.02%
14,COc1ccc(C2CC(O)(c3ccccc3)Oc3cc(C)cc(C)c32)cc1 (stereo not drawn),15.7%
15,CC(=O)NS(=O)(=O)c1ccc2c(c1)Cc1cc(S(=O)(=O)NC(C)=O)ccc1-2,-0.942%
16,Cc1ccc(C(=O)NCC(=O)OCC(=O)NC2CCCCCCC2)cc1,-2.63%
17,O=C(NCc1cccs1)c1ccc(CS(=O)Cc2ccccc2Cl)o1 (stereo not drawn),-1.19%
18,CC(=O)Nc1ccc(-c2nc3ccccc3o2)cc1,35.3% (active)
19,COc1ccc(C2CC(c3cccs3)=NN2C(=O)COC(=O)c2cc3ccccc3cc2O)cc1OC (stereo not drawn),-1.77%
20,CC(C)(C)C1CCC(=NNC(=O)c2cc(-c3ccccc3)n[nH]2)CC1 (stereo not drawn),5.64%
21,CC(C)c1ccc(C(=O)NCCCc2ccccc2)cc1,46.9% (active)
22,CC1CC(=O)N(CC(=O)Nc2cccc(Cl)c2)c2ccccc2S1(=O)=O (stereo not drawn),-1.52%
23,O=C(CN(C(=O)CCC(=O)Nc1nccs1)c1ccc(F)cc1)NCc1ccc2c(c1)OCO2,-6.07%
24,O=C(NC1CCCC1)C(c1ccco1)N(C(=O)c1ccco1)c1ccc(F)cc1 (stereo not drawn),-3.92%
25,O=C1CCCCN1CCCC(=O)N1CCCC(Nc2ccc(F)cc2)C1 (stereo not drawn),2.17%

row,Structure (SMILES),max response
1,O=C(O)c1ccccc1NC(=O)c1ccccc1-c1ccccc1C(=O)O,1.58%
2,CCCCN(CCCC)CCNC(=O)CN1C(=O)COc2ccc(S(=O)(=O)N3CCOCC3)cc21,-2.14%
3,CC(C)c1ccc(NC(=O)NC2CCCCC2)cc1,44.1% (active)
4,CS(=O)(=O)N1CCN(C(=O)Cc2ccccc2)CC1,-2.32%
5,c1csc(-c2nnc(COc3ncnc4sccc34)o2)c1,-1.52%
6,COc1ccc(S(=O)(=O)n2cnc3ccccc32)c(C)c1,8.08%
7,CCOC(=O)C1C/C(=C\C(C)=O)c2cccc(C(F)(F)F)c2O1 (stereo not drawn),-2.62%
8,COC(=O)CN1C(=O)[C@H]2[C@@H](/C=C/c3ccccc3)N3C(=O)CN(Cc4ccccc4)C(=O)[C@@]3(Cc3ccccc3)[C@H]2C1=O,-3.52%
9,CC(=O)c1ccc(NC(=O)Nc2ccc([N+](=O)[O-])cc2C)cc1,-0.717%
10,CC1CCN(C(=O)Cn2nnnc2CN2CCOCC2)CC1,-2.13%
11,COc1ccc(C2/C(=C(/O)c3ccccc3)C(=O)C(=O)N2C)c(OC)c1 (stereo not drawn),5.88%
12,O=C(C/C(=N\NC(=O)c1ccccc1Br)C(F)(F)F)c1cccs1,-1.94%
13,O=C(NCCc1c[nH]c2ccccc12)C(=O)NCC1CCCO1 (stereo not drawn),-2.43%
14,CC(C)c1cc(C(=O)N/N=C/C(Br)=C/c2ccccc2)n[nH]1,14.6% (active)
15,CCC(=O)OCCNc1nc(-c2ccccc2)nc2ccccc12,1.39%
16,O=C(NCC(=O)N1CCN(c2ncc(C(F)(F)F)cc2Cl)CC1)c1ccc(Br)o1,-1.14%
17,CC(C)C(C)NC(=O)COc1ncnc2ccccc12 (stereo not drawn),-3.43%
18,O=C(Oc1c(-c2ccco2)oc2ccccc2c1=O)c1cccnc1,12.7% (active)
19,CCCCSc1nnc(-c2ccc(C)cc2)o1,40.6% (active)
20,Cc1ccccc1-c1nnn(CC(=O)c2ccc(S(=O)(=O)N3CCCC3)cc2)n1,0.345%
21,COc1ccc(C(=O)O)cc1S(=O)(=O)NCc1cccnc1,1.18%
22,CCOc1ccc(NC(=O)CN(C)CC(=O)Nc2cccc(Cl)c2C)cc1OCC,-1.94%
23,COc1ccc(CNC(=O)c2cc(=O)c3c(C)cc(C)cc3o2)cc1,10.1%
24,CC(C)[C@H](NC(=O)N1CC(=O)Nc2ccccc21)C(=O)N[C@@H](Cc1c[nH]c2ccccc12)C(=O)O,-2.21%
25,COc1ccc(C(=O)COC(=O)c2ccc3ccccc3n2)cc1,20.4% (active)

row,Structure (SMILES),max response
1,CCc1nc(C)cn1S(=O)(=O)c1cc([N+](=O)[O-])ccc1Cl,-1.54%
2,Cc1ccc(OCC(=O)Nc2ccc(-c3nnc(-c4ccco4)o3)cc2)cc1,28.8% (active)
3,COc1ccc(NC(=O)N2CCC3(CC2)OCCO3)c(OC)c1,0.567%
4,COCC1CCN(C(=O)CCc2nnc(C3(c4ccc(Cl)cc4)CCC3)o2)C1 (stereo not drawn),44% (active)
5,O=C(O)CCCN1C(=O)C2C3c4ccccc4C(c4ccccc43)[C@@H]2C1=O (stereo partly drawn),-1.2%
6,N#Cc1c(NC(=O)c2ccc(N3CCOCC3)c([N+](=O)[O-])c2)sc2c1CCCC2,1.18%
7,Cc1cc(C(F)(F)F)nc(SCC(=O)Nc2nccs2)n1,-1.23%
8,Cc1cccc(NC(=S)NCCc2ccc(F)cc2)c1C,6.6%
9,CC1(C)CCSC(/C=C/c2ccccc2)=N1,32.8% (active)
10,O=C(Nc1ccc(NC(=O)c2ccccc2F)cc1)c1ccccc1F,12.7%
11,CN1CCN(CC(=O)Nc2sc3c(c2C#N)CCC(C(C)(C)C)C3)CC1 (stereo not drawn),-3.82%
12,O=C(Nc1c2c(nn1-c1ccccc1)CS(=O)(=O)C2)C1CCCC1,-1.45%
13,Cc1ccc2nc(Nc3ccccc3)cc(C)c2c1,51.1% (active)
14,Cn1c(=O)n(C)c2cc(C(=O)Nc3ccc4c(c3)OCO4)ccc21,21.7% (active)
15,Cc1ccc(C)c(NC(=O)NNC(=O)c2ccc3ccccc3c2O)c1,3.4%
16,Cc1ccc(CNCc2ccc3c(c2)OCO3)c(C)c1,0.612%
17,CCNC(=O)NC(=O)C(C)OC(=O)c1cc(S(=O)(=O)N2CCCCCC2)ccc1OC (stereo not drawn),15.1%
18,Cc1cccn2c(=O)c3cc(C(=O)NC4CCCCC4)sc3nc12,7.47%
19,COC(=O)c1cccc(N(C(=O)CNC(=O)c2cccs2)C(C(=O)NCC2CCCO2)c2ccc(OC)c(OC)c2)c1 (stereo not drawn),-3.34%
20,CCOC(=O)Nc1ccc(NC(=O)OCC)cc1,38.2% (active)
21,c1ccc(Cc2cc[n+](Cc3ccccc3)cc2)cc1,-3.55%
22,Cn1cc(S(=O)(=O)Nc2ccc(Cl)cc2Cl)c(=O)n(C)c1=O,-2.38%
23,COc1cc(CN2CCCC(C(=O)c3ccc(SC)cc3)C2)cc(Cl)c1O (stereo not drawn),4.43%
